Assay [1] deals with Mast/stem cell growth factor receptor Kit (Homo sapiens) (UniProt P10721). The following applies: at 1 µM.
For assay [2], the system named is Mast/stem cell growth factor receptor Kit (Homo sapiens), P10721 [D816V]. The following applies: at 0.1 µM.
Assay [3] has the same test system. The following applies: at 1 µM.
For assay [4], the system named is Mast/stem cell growth factor receptor Kit (Homo sapiens), P10721 [T670I]. The following applies: at 0.1 µM.
Assay [5] shares this test system. The following applies: at 1 µM.
Assay [6] relates to Mast/stem cell growth factor receptor Kit (Homo sapiens), P10721 [V560G]. The following applies: at 0.1 µM.
Sequence of Mast/stem cell growth factor receptor Kit (Homo sapiens), P10721 [V560G] (P10721 whole entry V560G): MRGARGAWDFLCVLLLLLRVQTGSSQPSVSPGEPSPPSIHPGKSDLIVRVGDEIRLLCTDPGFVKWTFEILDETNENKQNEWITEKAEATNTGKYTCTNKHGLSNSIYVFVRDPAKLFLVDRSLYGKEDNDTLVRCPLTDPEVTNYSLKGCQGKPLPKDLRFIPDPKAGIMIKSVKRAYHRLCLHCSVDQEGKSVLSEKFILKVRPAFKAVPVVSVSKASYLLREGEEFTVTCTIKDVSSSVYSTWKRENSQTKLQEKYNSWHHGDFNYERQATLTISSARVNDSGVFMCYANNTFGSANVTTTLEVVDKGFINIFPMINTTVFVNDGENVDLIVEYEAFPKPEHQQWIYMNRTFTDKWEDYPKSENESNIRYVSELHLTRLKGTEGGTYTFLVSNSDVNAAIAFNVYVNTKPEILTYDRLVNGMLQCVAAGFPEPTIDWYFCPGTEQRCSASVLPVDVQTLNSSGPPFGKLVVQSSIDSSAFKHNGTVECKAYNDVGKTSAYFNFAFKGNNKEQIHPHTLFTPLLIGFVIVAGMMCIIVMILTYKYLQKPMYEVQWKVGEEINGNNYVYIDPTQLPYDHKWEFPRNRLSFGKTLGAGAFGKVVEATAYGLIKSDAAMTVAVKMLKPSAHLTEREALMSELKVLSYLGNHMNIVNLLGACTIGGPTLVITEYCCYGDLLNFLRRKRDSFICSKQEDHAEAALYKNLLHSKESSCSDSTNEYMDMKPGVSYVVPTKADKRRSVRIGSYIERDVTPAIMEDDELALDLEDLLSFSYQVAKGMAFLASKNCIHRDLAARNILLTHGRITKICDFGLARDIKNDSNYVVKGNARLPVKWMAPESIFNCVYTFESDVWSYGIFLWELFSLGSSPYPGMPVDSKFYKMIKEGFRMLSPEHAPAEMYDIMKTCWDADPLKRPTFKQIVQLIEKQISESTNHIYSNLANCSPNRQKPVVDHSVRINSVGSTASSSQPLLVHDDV
Assay [7] has the same test system. The following applies: at 1 µM.
Assay [8] addresses Tyrosine-protein kinase Lck (Homo sapiens) (UniProt P06239). The following applies: at 0.1 µM.
The target is the same in assay [9]. As to conditions: at 1 µM.
Assay [10] concerns the target Leukocyte tyrosine kinase receptor (Homo sapiens) (UniProt P29376). As to conditions: at 0.1 µM.
For assay [11] the target is unchanged. As to conditions: at 1 µM.
For assay [12], the target named is Tyrosine-protein kinase Lyn (Homo sapiens) (UniProt P07948). As to conditions: at 0.1 µM.
Sequence of Tyrosine-protein kinase Lyn (Homo sapiens) (P07948 2-512 limits assumed): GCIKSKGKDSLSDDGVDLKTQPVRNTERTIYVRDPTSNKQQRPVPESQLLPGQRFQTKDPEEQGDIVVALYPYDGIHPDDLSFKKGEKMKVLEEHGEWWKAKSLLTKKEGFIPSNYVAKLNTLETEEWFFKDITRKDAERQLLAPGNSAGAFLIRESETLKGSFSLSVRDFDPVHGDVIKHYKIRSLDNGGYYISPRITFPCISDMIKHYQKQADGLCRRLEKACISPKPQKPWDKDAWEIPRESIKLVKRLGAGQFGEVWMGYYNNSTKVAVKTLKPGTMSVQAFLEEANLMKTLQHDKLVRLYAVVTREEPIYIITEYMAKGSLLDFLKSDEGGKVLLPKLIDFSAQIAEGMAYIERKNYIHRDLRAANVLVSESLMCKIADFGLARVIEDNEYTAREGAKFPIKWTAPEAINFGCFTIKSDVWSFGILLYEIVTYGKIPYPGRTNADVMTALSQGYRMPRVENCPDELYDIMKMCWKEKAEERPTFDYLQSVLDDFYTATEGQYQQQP
Assay [13] has the same target. As to conditions: at 1 µM.
Assay [14] has the same target. As to conditions: at 0.1 µM. This is another data set of the same source.
The target is the same in assay [15]. The following applies: at 1 µM. The source holds these as a separate data set.
Assay [16] has as its target T1, Tyrosine-protein kinase Mer (Homo sapiens) (UniProt Q12866).
T1 sequence (whole entry): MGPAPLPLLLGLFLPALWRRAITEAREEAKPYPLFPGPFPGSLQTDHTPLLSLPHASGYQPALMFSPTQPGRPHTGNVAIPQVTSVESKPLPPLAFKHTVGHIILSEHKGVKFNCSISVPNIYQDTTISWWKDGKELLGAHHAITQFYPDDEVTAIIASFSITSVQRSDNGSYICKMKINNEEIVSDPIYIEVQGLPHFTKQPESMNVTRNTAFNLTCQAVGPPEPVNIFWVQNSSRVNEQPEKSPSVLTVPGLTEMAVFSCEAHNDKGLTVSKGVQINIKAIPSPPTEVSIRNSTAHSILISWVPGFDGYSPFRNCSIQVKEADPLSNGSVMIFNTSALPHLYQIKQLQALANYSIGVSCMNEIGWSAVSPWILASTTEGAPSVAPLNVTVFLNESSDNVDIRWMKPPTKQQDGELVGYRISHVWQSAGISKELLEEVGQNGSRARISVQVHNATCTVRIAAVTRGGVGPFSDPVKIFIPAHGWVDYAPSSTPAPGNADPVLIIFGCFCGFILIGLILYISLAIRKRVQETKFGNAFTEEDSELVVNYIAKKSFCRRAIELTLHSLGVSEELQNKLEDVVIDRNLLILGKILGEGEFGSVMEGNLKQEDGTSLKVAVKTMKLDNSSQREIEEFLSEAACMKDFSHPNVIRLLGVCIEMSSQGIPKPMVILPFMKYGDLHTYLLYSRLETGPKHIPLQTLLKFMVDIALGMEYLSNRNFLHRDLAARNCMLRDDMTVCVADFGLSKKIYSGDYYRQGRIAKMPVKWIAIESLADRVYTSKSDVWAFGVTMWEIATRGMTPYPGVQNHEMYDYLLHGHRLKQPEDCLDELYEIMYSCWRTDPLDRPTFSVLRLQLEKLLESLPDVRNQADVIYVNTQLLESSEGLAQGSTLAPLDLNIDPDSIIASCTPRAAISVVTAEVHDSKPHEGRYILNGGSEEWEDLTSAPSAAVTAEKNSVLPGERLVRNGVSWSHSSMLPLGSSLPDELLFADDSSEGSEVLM
The following applies: at 0.1 µM.

For assay [17], the target named is T1, Tyrosine-protein kinase Mer (Homo sapiens). The following applies: at 1 µM.
Assay [18] concerns the target Hepatocyte growth factor receptor (Homo sapiens) (UniProt P08581). The following applies: at 0.1 µM.
The target is the same in assay [19]. The following applies: at 1 µM.
The target in assay [20] is T2, Muscle, skeletal receptor tyrosine-protein kinase (Homo sapiens) (UniProt O15146).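 Further: values are mean inhibition of MuSK from the GSK PKIS kinase screening panel.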
T2 sequence (whole entry): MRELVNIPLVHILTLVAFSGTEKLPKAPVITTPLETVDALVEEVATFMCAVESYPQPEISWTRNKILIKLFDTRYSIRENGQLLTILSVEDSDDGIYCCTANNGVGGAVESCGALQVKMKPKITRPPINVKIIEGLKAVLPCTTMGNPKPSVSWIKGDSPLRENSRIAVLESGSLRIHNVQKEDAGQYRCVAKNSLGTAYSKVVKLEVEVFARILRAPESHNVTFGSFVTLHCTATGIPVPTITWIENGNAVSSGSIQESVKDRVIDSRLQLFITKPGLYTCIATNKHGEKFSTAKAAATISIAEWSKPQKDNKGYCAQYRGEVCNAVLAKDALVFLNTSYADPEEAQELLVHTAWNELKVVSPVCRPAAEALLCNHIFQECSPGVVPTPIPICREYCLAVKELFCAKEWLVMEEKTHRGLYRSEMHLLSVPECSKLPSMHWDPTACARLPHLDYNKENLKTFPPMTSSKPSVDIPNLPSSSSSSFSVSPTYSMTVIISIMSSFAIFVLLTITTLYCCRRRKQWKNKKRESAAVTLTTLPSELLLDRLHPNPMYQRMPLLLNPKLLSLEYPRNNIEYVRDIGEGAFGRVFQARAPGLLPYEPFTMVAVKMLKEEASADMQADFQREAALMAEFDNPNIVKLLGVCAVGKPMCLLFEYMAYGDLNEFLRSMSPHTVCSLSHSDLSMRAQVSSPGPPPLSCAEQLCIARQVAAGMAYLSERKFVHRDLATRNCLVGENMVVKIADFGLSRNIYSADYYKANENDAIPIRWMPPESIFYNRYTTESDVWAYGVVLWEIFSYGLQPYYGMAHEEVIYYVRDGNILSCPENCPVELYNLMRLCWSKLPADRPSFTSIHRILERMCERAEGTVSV
The following applies: at 0.1 µM.

“And” between values parts separate entries of the source, which are not always exact repeats. Equal values may be shown once.

Sequence of Hepatocyte growth factor receptor (Homo sapiens) (P08581 whole entry): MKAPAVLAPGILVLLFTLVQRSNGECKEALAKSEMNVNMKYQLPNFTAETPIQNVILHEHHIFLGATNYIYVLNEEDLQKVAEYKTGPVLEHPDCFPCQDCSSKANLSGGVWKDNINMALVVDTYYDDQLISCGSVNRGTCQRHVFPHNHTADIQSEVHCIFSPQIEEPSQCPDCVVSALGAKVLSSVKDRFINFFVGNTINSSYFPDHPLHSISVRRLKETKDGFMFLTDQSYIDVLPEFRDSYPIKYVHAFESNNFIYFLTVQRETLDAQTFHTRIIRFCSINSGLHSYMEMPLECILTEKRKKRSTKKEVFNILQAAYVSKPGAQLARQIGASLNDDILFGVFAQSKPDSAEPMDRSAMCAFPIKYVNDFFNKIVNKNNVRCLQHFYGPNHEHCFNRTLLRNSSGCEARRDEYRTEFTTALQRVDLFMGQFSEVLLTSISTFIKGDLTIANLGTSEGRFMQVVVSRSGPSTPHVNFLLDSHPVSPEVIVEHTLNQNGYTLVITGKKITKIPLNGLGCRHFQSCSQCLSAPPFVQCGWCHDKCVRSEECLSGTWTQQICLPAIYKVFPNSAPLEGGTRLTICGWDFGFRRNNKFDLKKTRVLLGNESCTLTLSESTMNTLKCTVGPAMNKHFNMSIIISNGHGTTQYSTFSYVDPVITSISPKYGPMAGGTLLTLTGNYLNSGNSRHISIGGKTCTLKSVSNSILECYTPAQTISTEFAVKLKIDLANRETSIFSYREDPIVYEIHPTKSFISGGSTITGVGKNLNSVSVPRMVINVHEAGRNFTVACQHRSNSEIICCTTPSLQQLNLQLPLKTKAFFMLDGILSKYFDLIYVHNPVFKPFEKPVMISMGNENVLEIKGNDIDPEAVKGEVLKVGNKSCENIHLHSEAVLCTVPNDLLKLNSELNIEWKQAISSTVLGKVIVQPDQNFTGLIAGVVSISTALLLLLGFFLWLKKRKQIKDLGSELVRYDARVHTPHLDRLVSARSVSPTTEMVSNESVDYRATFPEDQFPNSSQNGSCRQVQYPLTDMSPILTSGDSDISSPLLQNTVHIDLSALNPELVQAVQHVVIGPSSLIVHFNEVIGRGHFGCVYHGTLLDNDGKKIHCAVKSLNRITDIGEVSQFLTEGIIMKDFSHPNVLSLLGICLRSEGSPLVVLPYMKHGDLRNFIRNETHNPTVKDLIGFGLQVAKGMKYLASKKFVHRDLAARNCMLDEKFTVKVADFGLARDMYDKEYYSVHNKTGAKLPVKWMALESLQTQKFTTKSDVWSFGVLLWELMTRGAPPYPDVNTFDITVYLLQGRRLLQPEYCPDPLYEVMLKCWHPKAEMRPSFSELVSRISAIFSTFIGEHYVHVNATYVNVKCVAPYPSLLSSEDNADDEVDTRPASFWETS
Sequence of Leukocyte tyrosine kinase receptor (Homo sapiens) (P29376 whole entry): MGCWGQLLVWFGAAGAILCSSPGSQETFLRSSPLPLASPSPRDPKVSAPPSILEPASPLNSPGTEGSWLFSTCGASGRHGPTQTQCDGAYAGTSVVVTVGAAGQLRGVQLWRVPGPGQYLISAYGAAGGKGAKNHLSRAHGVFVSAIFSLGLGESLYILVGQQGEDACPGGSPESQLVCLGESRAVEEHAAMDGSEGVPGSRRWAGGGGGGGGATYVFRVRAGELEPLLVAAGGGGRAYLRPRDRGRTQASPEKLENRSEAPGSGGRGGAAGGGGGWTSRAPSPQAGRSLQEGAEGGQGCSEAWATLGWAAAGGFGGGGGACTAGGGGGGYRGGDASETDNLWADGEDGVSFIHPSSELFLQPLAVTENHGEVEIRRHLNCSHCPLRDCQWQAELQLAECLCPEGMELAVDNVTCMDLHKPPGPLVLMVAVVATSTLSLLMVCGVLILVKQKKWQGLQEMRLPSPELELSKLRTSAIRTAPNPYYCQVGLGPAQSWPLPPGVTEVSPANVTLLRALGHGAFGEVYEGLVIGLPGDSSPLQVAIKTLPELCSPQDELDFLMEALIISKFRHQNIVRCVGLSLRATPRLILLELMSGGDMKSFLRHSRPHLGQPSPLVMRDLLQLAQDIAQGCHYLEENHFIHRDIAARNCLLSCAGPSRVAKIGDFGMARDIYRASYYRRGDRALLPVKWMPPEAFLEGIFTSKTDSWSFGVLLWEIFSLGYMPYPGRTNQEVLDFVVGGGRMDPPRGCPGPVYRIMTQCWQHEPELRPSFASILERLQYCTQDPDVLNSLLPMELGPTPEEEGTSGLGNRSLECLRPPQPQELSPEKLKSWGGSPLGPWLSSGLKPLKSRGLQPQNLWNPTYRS
Sequence of Mast/stem cell growth factor receptor Kit (Homo sapiens), P10721 [T670I] (P10721 whole entry T670I): as the sequence (P10721 whole entry V560G) above, with G560V, T670I counted along it
Sequence of Tyrosine-protein kinase Lck (Homo sapiens) (P06239 2-509 limits assumed): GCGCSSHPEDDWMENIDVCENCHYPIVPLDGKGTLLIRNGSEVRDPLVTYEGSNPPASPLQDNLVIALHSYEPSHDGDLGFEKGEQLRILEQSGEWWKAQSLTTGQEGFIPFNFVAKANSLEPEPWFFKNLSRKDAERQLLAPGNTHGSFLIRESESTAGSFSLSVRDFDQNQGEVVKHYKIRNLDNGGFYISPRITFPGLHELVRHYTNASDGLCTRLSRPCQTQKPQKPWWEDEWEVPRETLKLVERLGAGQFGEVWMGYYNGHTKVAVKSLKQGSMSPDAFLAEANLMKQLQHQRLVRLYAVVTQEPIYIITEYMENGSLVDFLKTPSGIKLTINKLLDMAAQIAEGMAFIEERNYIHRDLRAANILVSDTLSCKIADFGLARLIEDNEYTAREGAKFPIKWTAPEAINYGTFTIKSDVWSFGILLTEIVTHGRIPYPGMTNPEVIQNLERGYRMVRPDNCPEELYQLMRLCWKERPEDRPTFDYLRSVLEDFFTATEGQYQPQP
Sequence of Mast/stem cell growth factor receptor Kit (Homo sapiens) (P10721 whole entry): as the sequence (P10721 whole entry V560G) above, with G560V counted along it
Sequence of Mast/stem cell growth factor receptor Kit (Homo sapiens), P10721 [D816V] (P10721 whole entry D816V): as the sequence (P10721 whole entry V560G) above, with G560V, D816V counted along it

On to `Cn1c(-c2nonc2N)nc2cnccc21`, for which the inhibition in assay [1] was 5.33%; in assay [2] it was 1.72%; in assay [3], 2.94%; in [4], 2.83%; in assay [5], 2.49%; in assay [6] it was -0.55%. For the same compound, the inhibition was -0.31% in assay [7]; 2.46% in assay [8]; 3.49% in assay [9]; 2.56% in assay [10]; 4.18% in assay [11]; 4.05% in assay [12]. Further, the inhibition came out at 2.29% in assay [13]; 2.97% in assay [14]; 1.52% in [15]; 1.12% in assay [16]; 3.84% in [17]; 3.78% in assay [18]. Besides, the inhibition in assay [19] is 3.65%; in [20] it was 2.14%.
As to `COc1ccc(Nc2ncc(-c3ccccc3)o2)cc1OC`, the inhibition is 95.9% in assay [1]; -0.42% in assay [2]; 1.76% in [3]; 46.1% in assay [4]; 90.3% in assay [5]; 45.7% in assay [6]. For the same compound, the inhibition in [7] is 84.8%; in assay [8], 2.31%; in assay [9] it was 21.2%; in assay [10] it was 1.44%; in assay [11] it was 2.24%; in [12] it was 7.52%. The inhibition is 37.3% in [13]; 5.1% in assay [14]; 32.9% in assay [15]; -0.52% in assay [16]; 5.18% in assay [17]; 2.78% in assay [18]. The inhibition in [19] came out at 1.69%; in assay [20], 2.37%.
`NS(=O)(=O)c1cccc(N/C=C2\C(=O)Nc3ccccc32)c1`: the inhibition was 63.9% in [1]; 3.62% in assay [2]; 2.43% in assay [3]; 6.57% in [4]; 45.2% in assay [5]; -0.34% in assay [6]. Besides, the inhibition in assay [7] was 8.83%; in assay [8] it was 2.31%; in [9], 6.78%; in assay [10], 3.74%; in assay [11], 10.6%; in assay [12], 5.77%. The inhibition stood at 11.6% in assay [13]; 3.69% in assay [14]; 8.12% in assay [15]; 3.46% in assay [16]; 8.24% in assay [17]; 4.45% in assay [18]. The inhibition in assay [19] came out at 6.92%; in [20], 4.44%.
As to `CS(=O)(=O)CCNCc1ccoc1-c1ccc2ncnc(Nc3ccc(OCc4ccccc4)cc3)c2c1`, the inhibition in [1] is 6.88%; in [2] it was 5.01%; in assay [3], 1.5%; in assay [4], 2.27%; in assay [5] it was 2.3%; in [6], 0.74%. For the same compound, the inhibition in assay [7] amounted to 3.57%; in assay [8], 1.79%; in [9], 8.23%; in [10], 1.59%; in assay [11] it was 1.37%; in [12], 2.38%. Besides, the inhibition amounted to 4.27% in assay [13]; 1.69% in assay [14]; 4.32% in assay [15]; 3.82% in [16]; 25.2% in assay [17]; 3.02% in [18]. Further, the inhibition was 4.88% in assay [19] and 1.36% in assay [20].
Consider `CN(C)CCNC(=O)Nc1ccc(N(C)c2ccnc(Nc3ccc(CS(C)(=O)=O)cc3)n2)cc1`, for which the inhibition in [1] is 57.6%; in [2], 3.66%; in assay [3], 3.76%; in assay [4], 4.26%; in [5], 6.89%; in [6] it was 11.7%. Also, the inhibition in assay [7] stood at 54.1%; in assay [8], 3.05%; in assay [9], 8.53%; in assay [10], 3.62%; in assay [11], 10.1%; in assay [12], 5.57%. For the same compound, the inhibition in [13] stood at 9.57%; in assay [14], 2.36%; in assay [15] it was 7.59%; in assay [16] it was 0.57%; in [17], 4.35%; in assay [18], 5.93%. Moreover, the inhibition in assay [19] came to 25.4%; in assay [20], 3.67%.
On to `CCS(=O)(=O)c1ccc(OC)c(Nc2ncc(-c3cccc(C(C)=O)c3)o2)c1`, for which the inhibition was 71.4% in assay [1]; 5.74% in assay [2]; 12.1% in [3]; -0.79% in assay [4]; 10.7% in assay [5]; 3.47% in assay [6]. For the same compound, the inhibition in assay [7] stood at 13%; in [8], 2.7%; in assay [9], 25.4%; in assay [10], 2.87%; in assay [11], 3.34%; in assay [12], 11.3%. The inhibition in assay [13] was determined as 45.5%; in assay [14], 7.74%; in assay [15] it was 40.8%; in [16], 1.15%; in [17], 2.12%; in assay [18], 1.95%. The inhibition stood at 7.9% in assay [19] and 2.82% in [20].
For `CN1CCN(Cc2ccc(-c3cc4ncnc(Nc5ccc(OCc6cccc(F)c6)c(Cl)c5)c4s3)o2)CC1`, the inhibition in [1] is 11.5% and 12.7%; in [2], 3.79% and 5.98%; in assay [3], 5.98% and 4.53%; in assay [4] it was 2.89% and 2.77%; in assay [5] it was 2.77% and 5.27%; in [6] it was -1.59% and -3.38%. Further, the inhibition in [7] is 2.22% and 1.14%; in [8] it was 4.76% and 7.19%; in assay [9] it was 22.2% and 27.2%; in [10], 3.61% and 4.17%; in assay [11] it was 6.82% and 9.25%; in assay [12] it was 3.27% and 7.55%. Moreover, the inhibition in assay [13] was 9.39% and 15.3%; in [14] it was 2.07% and 5.46%; in assay [15], 6.51% and 12%; in assay [16], 8.38% and 10.3%; in assay [17], 48.5% and 49.4%; in [18] it was 11.1% and 5.95%. Moreover, the inhibition in assay [19] is 24.3% and 34.3%; in [20], 0.99% and 4.74%.
For `Nc1nonc1-c1nc2cnccc2n1C1CC1`, the inhibition is 14.9% and 15.5% in assay [1]; 3.53% and 1.67% in assay [2]; 3.46% and 2.18% in assay [3]; 1.4% and 2.21% in [4]; 6.91% and 8.64% in assay [5]; -1.94% and 0.52% in assay [6]. Further, the inhibition in [7] was -1.23% and -2.01%; in assay [8], 3.06% and -3.03%; in [9] it was 3.02% and -1.62%; in assay [10], 2.93% and 1.07%; in [11] it was 2.71% and 2.44%; in assay [12], 3.73% and 1.56%. Also, the inhibition in assay [13] was 4.88% and 4.63%; in assay [14], 2.39% and 0.71%; in [15] it was 4.2% and 2.36%; in assay [16], 3.41% and 1.34%; in assay [17], 6.46% and 2.52%; in [18] it was 6.7% and 2.47%. The inhibition in assay [19] is 7.09% and 3.3%; in assay [20], 4.75% and 1.45%.
With `NS(=O)(=O)c1ccc(N/N=C2\C(=O)Nc3cccc(CCc4ccncc4)c32)cc1`, the inhibition in assay [1] turned out to be 63.7%; in assay [2], 2.92%; in assay [3], 5.18%; in [4], 6.45%; in assay [5] it was 15%; in assay [6] it was 4.31%. Moreover, the inhibition in [7] stood at 14.1%; in assay [8], 2.22%; in assay [9], 5.75%; in [10] it was 1.69%; in assay [11], 1.43%; in assay [12] it was 2.64%. In addition, the inhibition amounted to 6.56% in [13]; 2.69% in [14]; 5.45% in [15]; 2.62% in assay [16]; 3.17% in assay [17]; 10.5% in assay [18]. Moreover, the inhibition in assay [19] was 15.4%; in [20], 12.2%.

The term inhibition denotes the drop in the measured response relative to a control, in per cent.

These data come from ChEMBL document CHEMBL1961873, “Compounds: GSK PKIS; Assays: Nanosyn kinase panel” (2012).
